# Measured values: PubChem BioAssay AID493179 (National Center for Advancing Translational Sciences (NCATS), 2011)
# Records with an inconclusive call do not appear. Calls of active or inactive are those of the source. Calls follow the shape of the dose curve; as a rule, active = well fitted inhibition curve with a large enough effect; inconclusive = small, poorly fitted or top-dose-only effect; inactive = flat fitted curve, though single readings scatter.
# Experiment: Secondary Assay for General miRNAs Modulators and/or Inhibitors/Activators of miR-21: miR-30 Firefly Luciferase Assay for second round cherrypicks
# Conditions: HeLa miR-30 FLuc reporter, luminescence, 48 h
# Excerpt: MLPCN Grant: 1 R21 NS059478-01 Assay Provider: Qihong Huang, The Wistar Institute NCGC Assay Overview: MicroRNAs (miRNAs) are endogenously encoded small (~20-25 nucleotides), nonprotein-coding RNAs that are involved in post-transcriptional repression of target messenger RNAs (mRNAs) (Le and Hannon, 2004). Estimated to be involved in the regulation of 30% of all protein-coding mRNAs (Filipowicz et al., 2008), miRNAs play a significant role in many biological processes including cellular differentiation and tissue development (Ghildiyal and Zamore, 2009). […] Compounds active in the miR-21 FLuc assay were clustered using Leadscope and active chemical series were prioritized based on chemical properties, potential for medicinal chemistry optimization, and SAR. Within each chemical series, representative compounds were re-acquired to test for activity in a secondary assay based on the quality of their CRC, efficacy, and potency. […]
# NCGC Assay Protocol Summary: Reagents: HeLa cells stably expressing firefly luciferase (FLuc) under the control of a CMV promoter (upstream) and a miR-30 binding sequence directly downstream of the gene. […] After a 15 minute incubation to allow for cell lysis, luciferase activity was measured using a ViewLux CCD imager (PerkinElmer), with an average exposure time of 2-12 seconds. […]
compound,measurement,value
O=c1c2ccccc2nc(Cc2ccccc2)n1-c1ccccc1,Potency,20 µM (active)
